According to PubChem BioAssay (NCATS):
Inconclusive results are not listed. Entries that show only a call come without a potency. Unmarked numbers belong to inactive results. Calls of active or inactive are those of the source. The call rests on the fitted dose curve; in most records, active means well fitted cell-killing curve with a large enough effect; inconclusive means small, poorly fitted or top-dose-only effect, or effect the other way; inactive means flat fitted curve, though single readings scatter.

Legend:
Test in all cases: Primary qHTS to identify gynecologic anti-cancer compounds using libraries of approved drugs and bioactive compounds (AID 1345084); further: nearly all actives have a fitted effect of over 55% in size
Conditions in all cases: Gynecologic cancer cell panel viability, ATPlite luminescence, 48 h; series mostly up to 57.5 µM
[1] = tested on: SKOV3
How it was run: (§1)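 Five-concentration response, 48 h; readout is ATP-driven luciferase luminescence.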

[2] = tested on: Tov-21-G
How it was run: as §1

[3] = tested on: Tov112D
How it was run: as §1
Potency means the concentration at half of the fitted maximal effect.

| SMILES | Potency [1] | Potency [2] | Potency [3] | activity change, negative = cytotoxicity [1] | activity change, negative = cytotoxicity [2] | activity change, negative = cytotoxicity [3] |
| --- | --- | --- | --- | --- | --- | --- |
| CC1(C)OC[C@H](NC(=O)Nc2ccc(Br)cc2Br)[C@H](c2ccccc2)O1 | inactive | inactive | inactive | – | – | – |
| Fc1ccc(CN2CCC(Nc3ccc(C(F)(F)F)nn3)CC2)cc1F | inactive | inactive | inactive | – | – | – |
| CC(CCC1(O)OC2CC3C4CC=C5C[C@@H](O[C@@H]6O[C@H](CO)[C@@H](O[C@@H]7O[C@@H](C)[C@H](O)[C@@H](O)[C@H]7O)[C@H](O)[C@H]6O[C@@H]6O[C@@H](C)[C@H](O)[C@@H](O)[C@H]6O)CC[C@]5(C)C4CC[C@]3(C)[C@@]2(O)[C@@H]1C)CO[C@@H]1O[C@H](CO)[C@@H](O)[C@H](O)[C@H]1O (some centres not stated) | – | – | – | 2.43% [at 11.6 µM] | 0.779% [at 11.6 µM] | -0.117% [at 11.6 µM] |
| COC(CCc1ccc(O)cc1)CC(=O)CCc1ccc(O)cc1 (configuration not stated) | inactive | inactive | inactive | – | – | – |
| CC1=C(c2ccc(NC(=O)c3c(F)cccc3F)cc2)CN(c2nccs2)CC1 | inactive | inactive | inactive | – | – | – |
| COc1ccc(S(=O)(=O)n2cnc3cc(C)c(C)cc32)cc1 | inactive | inactive | inactive | – | – | – |
| O=[N+]([O-])c1cn2c(n1)OC[C@@H](OCc1ccc(-c3ccc(OC(F)(F)F)cc3)nc1)C2 | inactive | inactive | inactive | – | – | – |
| CC(C)(Cc1nc(-c2ccc(O)cn2)no1)C(=O)NC1=C(C(=O)O)CCCC1 | inactive | inactive | inactive | – | – | – |
| CN1CCN(c2ccc(Nc3cc(-c4cccc(-n5ccc6cc(C7CC7)cc(F)c6c5=O)c4CO)cn(C)c3=O)nc2)CC1 | inactive | inactive | inactive | – | – | – |
| COc1ccc(-n2c(SCCCN3C(=O)c4cccc5cccc(c45)C3=O)nnc2-c2ccncc2)cc1 | inactive | inactive | inactive | – | – | – |
| C#CC(=O)N(c1ccc(OC)cc1OC)C(C(=O)NCC(=O)OCC)c1cccs1 (configuration not stated) | 3.16 µM (active) | 0.398 µM (active) | 6.31 µM (active) | – | – | – |
| C=C[C@]1(C)C[C@H](O)[C@H]2C(=C)C(=O)O[C@@H]2[C@H]1C(=C)CO | inactive | inactive | inactive | – | – | – |
| COc1c2c(nc3occc13)C(CC=C(C)C)(OC)C(O)CC2 (configuration not stated) | inactive | inactive | inactive | – | – | – |
| COC(=O)c1sccc1S(=O)(=O)Nc1ccc(Nc2ccccc2)cc1OC | inactive | inactive | inactive | – | – | – |
| CCC(C)C1NC(=O)C(Cc2ccccc2)NC(=O)C(CCCCCC(=O)C(O)CO)NC(=O)C2CCCCN2C1=O (configuration not stated) | inactive | inactive | inactive | – | – | – |
| CCCNCCc1ccc(NS(=O)(=O)c2ccc(OC(F)(F)F)cc2)cc1 | inactive | inactive | inactive | – | – | – |
| O=C(Nc1ccc2[nH]c(=O)oc2c1)C(=O)N1CCC(Cc2ccc(F)cc2)CC1 | inactive | inactive | inactive | – | – | – |
| Fc1ccc(N2CCCCC2)c(NC(=S)c2ccncc2)c1 | inactive | inactive | inactive | – | – | – |
| Cc1sc2c(c1C)C(c1ccc(Cl)cc1)=N[C@H](CC(=O)NCCCCNC(=O)COc1cccc3c1C(=O)N([C@H]1CCC(=O)NC1=O)C3=O)c1nnc(C)n1-2 | inactive | 1.78 µM (active) | inactive | – | – | – |
| COC1=CC(=O)C=C(C)C12Oc1c(Cl)c(OC)cc(OC)c1C2=O (configuration not stated) | inactive | inactive | inactive | – | – | – |

| SMILES | Potency [1] | Potency [2] | Potency [3] | activity change, negative = cytotoxicity [1] | activity change, negative = cytotoxicity [2] | activity change, negative = cytotoxicity [3] |
| --- | --- | --- | --- | --- | --- | --- |
| COc1ccc(CN2CCN(CCCSc3cc(C(C)(C)C)c(O)c(C(C)(C)C)c3)CC2)c(OC)c1OC | – | – | – | 17.3% [at 11.6 µM] | 7.27% [at 11.6 µM] | 2.48% [at 11.6 µM] |
| Cc1noc(C)c1-c1cc(O)cc(C(O)c2ccccc2)c1 (configuration not stated) | 15.8 µM (active) | inactive | inactive | – | – | – |
| O=C(NCCO)c1cccc(-c2cc(Nc3ccc(OC(F)(F)F)cc3)ncn2)c1 | inactive | inactive | inactive | – | – | – |
| N#Cc1ccc(Nc2nc(-c3ccc(O)cc3O)cs2)cc1C(F)(F)F | 8.91 µM (active) | 5.01 µM (active) | 7.94 µM (active) | – | – | – |
| COc1ccccc1N1CCN(CC[C@@](C)(C(=O)C2CCCCC2)c2ccccc2)CC1 | inactive | inactive | inactive | – | – | – |
| CC(=O)OC1C(O)CC2(C)C(CCC3(C)C2CC=C2C4C5(CCC(CO[C@@H]6O[C@H](CO)[C@@H](O)[C@H](O)[C@H]6O)(OC5=O)C4(C)O)C(O)CC23C)C1(C)C (some centres not stated) | inactive | inactive | inactive | – | – | – |
| CCNC1(C(N)=O)CN(c2nc(C)nc3c(-c4ccc(Cl)cc4)c(-c4ccccc4Cl)nn23)C1 | inactive | inactive | inactive | – | – | – |
| O=C(Nc1ccccc1C(=O)Nc1ccc(CCO)cc1)c1ccc([N+](=O)[O-])cc1 | inactive | inactive | inactive | – | – | – |
| Cc1ccc(-c2cn3c4c(sc3n2)CCCC4)cc1 | 15.8 µM (active) | 12.6 µM (active) | 12.6 µM (active) | – | – | – |
| CC1(C)Oc2ncnc(N)c2N=C1c1ccc(C23CCC(CC(=O)O)(CC2)CC3)cc1 | inactive | inactive | inactive | – | – | – |
| COc1ccccc1OCCNCC(O)CCOc1cccc2[nH]c3ccccc3c12 (configuration not stated) | inactive | inactive | inactive | – | – | – |
| CC(=O)O[C@]1(C(C)=O)CC[C@H]2[C@@H]3CCC4=CC(=O)CCC4=C3[C@@H](c3ccc(N(C)C)cc3)C[C@@]21C | inactive | inactive | inactive | – | – | – |
| C=C1CC[C@@H]2[C@](C)(CO)[C@H](O)CC[C@@]2(C)[C@@H]1/C=C/C1=CCOC1=O | inactive | inactive | inactive | – | – | – |
| CC(=O)OC[C@]12[C@H](OC(C)=O)[C@H](OC(=O)c3ccccc3)[C@@H]3[C@@H](OC(C)=O)[C@]1(OC3(C)C)[C@H](C)C[C@H](OC(C)=O)[C@@H]2OC(=O)c1ccccc1 | inactive | inactive | inactive | – | – | – |
| O=C(c1ccccn1)N(Cc1cccs1)C1(C(=O)NC2CCCCC2)CCCCC1 | inactive | inactive | inactive | – | – | – |
| Cc1cccc(-c2[nH]ncc2-c2ccnc3ccccc23)n1 | inactive | inactive | inactive | – | – | – |
| O=C1Nc2ccccc2-c2nc3ccccc3c(=O)n2-c2c(O)cccc21 | inactive | inactive | inactive | – | – | – |
| Nc1nc2c(ncn2C2OC3COP(=O)(O)OC3C2O)c(=O)[nH]1 (configuration not stated) | inactive | inactive | inactive | – | – | – |
| CNC(=O)c1ccc2c(c1)CCO[C@H]2CCN1CCN(c2ccc(OC)cc2)CC1 | inactive | inactive | inactive | – | – | – |
| CC(=O)OC1CC(O)(C(C)C)C2C(OC(=O)c3ccc(O)cc3)C=C(C)C(=O)CC12C (configuration not stated) | inactive | inactive | inactive | – | – | – |

| SMILES | Potency [1] | Potency [2] | Potency [3] | activity change, negative = cytotoxicity [1] | activity change, negative = cytotoxicity [2] | activity change, negative = cytotoxicity [3] |
| --- | --- | --- | --- | --- | --- | --- |
| CCCCCc1ccc(/C=C/C(=O)Nc2cc(Cl)ccc2C(=O)O)cc1 | inactive | inactive | inactive | – | – | – |
| c1cc(-c2cnn3cc(-c4ccc(N5CCNCC5)cc4)cnc23)c2cccnc2c1 | inactive | inactive | inactive | – | – | – |
| COC(=O)C[C@H]1[C@]2(C)C3=C(C)[C@H](c4ccoc4)C[C@H]3O[C@@H]2[C@H](O)C2[C@](C)(C(=O)OC)C=CC(=O)[C@@]21C (some centres not stated) | inactive | inactive | inactive | – | – | – |
| CC1(C)SCCN(S(=O)(=O)c2ccc(Oc3ccncc3)cc2)[C@H]1C(=O)NO | inactive | inactive | inactive | – | – | – |
| CCCN1CCC=C(c2cc(-c3ccc(C)cc3)no2)C1 | inactive | inactive | inactive | – | – | – |
| O=C(NCc1ccc(OC(F)(F)F)cc1)C1c2c(F)cccc2C(=O)N1CCc1ccccn1 (configuration not stated) | inactive | inactive | inactive | – | – | – |
| CC(C)OC(=O)N1CCC(Oc2ncnc3c2cnn3-c2ccc(S(C)(=O)=O)cc2F)CC1 | inactive | inactive | inactive | – | – | – |
| COc1ccc(N2CCN(C(=O)c3cc4c(s3)-c3ccccc3S(=O)(=O)C4)CC2)cc1 | inactive | inactive | inactive | – | – | – |
| Cc1c(Cl)cccc1S(=O)(=O)Nc1nc(NCCc2ccccc2)nc2c1CN(Cc1ccccc1)CC2 | inactive | inactive | inactive | – | – | – |
| CCC(C)(OC(C)=O)C(=O)O[C@H]1[C@H](OC(C)=O)[C@]2(CO)[C@H](O)[C@H](O)[C@]3(C)C(=CCC4[C@@]5(C)CC[C@H](O[C@@H]6O[C@H](C(=O)O)[C@@H](O)[C@H](O[C@@H]7OC[C@H](O)[C@H](O[C@@H]8OC[C@H](O)[C@H](O)[C@H]8O)[C@H]7O)[C@H]6O[C@@H]6O[C@H](CO)[C@@H](O)[C@H](O)[C@H]6O)C(C)(C)C5CC[C@]43C)[C@@H]2CC1(C)C (some centres not stated) | – | – | – | -31.7% [at 6.55 µM] | -3.66% [at 6.55 µM] | -10.5% [at 6.55 µM] |
| CC#C[C@@H](CC(=O)O)c1ccc(OCc2ccc(CN3CCC4(C=Cc5ccccc54)CC3)s2)cc1 | inactive | inactive | inactive | – | – | – |
| C=C1/C(=C/C=C2\CCC[C@]3(C)[C@@H]([C@@H](C)OCCC(O)(CC)CC)CC[C@@H]23)C[C@@H](O)C[C@@H]1O | inactive | inactive | inactive | – | – | – |
| O=C(Nc1ccccc1Br)NC1CCN(c2ccc(C(F)(F)F)cn2)C1 (configuration not stated) | inactive | inactive | inactive | – | – | – |
| CC(C)(C)c1ccc2c(c1)CC[C@H]2NC(=O)Nc1cccc2[nH]ncc12 | inactive | inactive | inactive | – | – | – |
| COc1cc(NC(=O)c2cc(C3CC3)on2)c(OC)cc1Cl | inactive | inactive | inactive | – | – | – |
| CN1CC[C@@H](c2c(O)cc(O)c3c(=O)cc(-c4ccc(C(F)(F)F)cc4Cl)oc23)[C@@H]1CO | inactive | inactive | inactive | – | – | – |
| CCOc1ccc(CCNC(=O)c2cc3sc(Cl)cc3n2C)cc1OCC | inactive | inactive | inactive | – | – | – |
| C=C1C(=O)O[C@@H]2[C@H]1CCC(C)=C(CCC(=O)O)[C@@]2(C)O | inactive | inactive | inactive | – | – | – |
| CC(=O)O[C@H]1[C@@]2(O)C[C@H](C)[C@H](OC(=O)c3ccccc3)[C@@H]2[C@@H](OC(=O)CO)[C@]2(OC(C)=O)C[C@H]3C(=O)C(C)(C)C[C@@H]3[C@@]1(C)[C@H]2OC(C)=O | inactive | inactive | inactive | – | – | – |
